Data on 58 compounds can be found in PubChem BioAssay AID463173 (ICCB-Longwood Screening Facility, Harvard Medical School, 2010).

Structures are written as SMILES. Hit rate of the full screen: of about 52,000 compounds, about 4,300 (8.3%) were called active. The full list was thinned out, with actives kept by preference. Values without a mark were called inactive. Rule as the data show it: active = survival mostly below about 52% (no sharp cut-off); inactive = mostly above about 56%.

This assay concerns DeltatarO mutant. Kind of assay: growth inhibition of S. aureus wild type versus tarO mutant, primary screen, teichoic acid synthesis inhibitors, RN4220, OD600 (AID 463173). The following applies: OD600, 18 h, stronger effect = lower value, screened at 18.75 µg/mL (by protocol).
Turning to `O=C(c1ccccc1)N(Cc1nc2ccccc2c(=O)[nH]1)C1CCCC1`, the survival was 70%.
With `Cn1cc(C(c2ccccc2)c2ccc(Cl)s2)c2ccccc21` (stereo not drawn) the figure was 102%; with `COc1ccc(-c2nc3n(n2)C(c2ccccc2OC)C(C(=O)Nc2cccnc2)=C(C)N3)cc1` (stereo not drawn), 80%; with `CN1C(=O)c2cccc3c(S(=O)(=O)Nc4cccc(C(=O)O)c4)ccc1c23`, 74%.
Take `O=C(OCc1cc(=O)n2nc(-c3cccs3)sc2n1)c1ccccc1`: the survival is 65%.
Turning to `CC(C)CCSc1nc2c(c(=O)n(C)c(=O)n2C)n1Cc1ccccc1Cl`, the survival is 34% (active).
Turning to `CCOc1ccc(-c2nc(Cn3c(=O)cc(-c4ccccc4)c4c(C)nn(C)c43)c(C)o2)cc1`, the survival was 128%.
Regarding `COc1ccc(OC)c(NC(=O)c2nnn(CC(=O)Nc3ccc(C(C)C)cc3)c2N)c1`, the survival is 63%.
The result for `CCOc1ccc(C(=O)NCCc2sc(-c3ccc(OC)c(OC)c3)nc2C)cc1` reads 109%; that for `CC(=O)c1c(C)oc2c1cc(NS(=O)(=O)c1ccc(C(C)(C)C)cc1)c1ccccc12`, 64%.
`Cc1cc(NC(=O)CCS(=O)(=O)c2cc(Br)cc3c2N(C(=O)C2CC2)CC3)ccc1Br`: the survival was 83%.
The result for `Cc1cccc(CSc2nc(-c3cccs3)ccc2C#N)c1` reads 18% (active); that for `CCN(CC)CCNC(=O)c1ccc2c(c1)sc1nc(-c3ccc(F)cc3)cn12`, 29% (active).
With `Cc1ccc(NC(=O)CN(C)S(=O)(=O)c2ccc3c(c2)CCC(=O)N3)c(C)c1` the figure was 85%; with `CCCN(CCC)c1nc(-c2ccccc2F)nc2ccccc12`, 4% (active).
The result for `CC1CCc2c(sc3nnn(Cc4cccc(C(=O)OC(C)C)c4)c(=O)c23)C1` (stereo not drawn) reads 78%; that for `O=C(Nc1nc2c(Cl)cccc2s1)c1ccc(S(=O)(=O)N2CCc3ccccc32)cc1`, 69%; that for `O=C(NCCc1ccc(Cl)cc1)c1ccc(CS(=O)(=O)Cc2ccc(F)cc2)o1`, 92%.
`Cc1nc2nc(NC(=O)CC(C)C)[nH]n2c(=O)c1Cc1ccccc1`: the survival was 113%.
For `Cc1ccccc1C(=O)Oc1c(Sc2ccccc2)c(C)nn1C(C)(C)C`, the survival was 21% (active).
The result for `CCOC(=O)C1CCCN(CC(=O)N2CCCc3c2c(=O)oc2ccc(OCc4ccccc4)cc32)C1` (stereo not drawn) reads 121%; that for `CCc1cccc(C)c1NC(=O)Cn1ccn(-c2ccc(F)cc2)c(=O)c1=O`, 52%; that for `Cc1nnsc1C(=O)Oc1ccc(C#N)cc1`, 89%.
In the case of `CCN1CCN(C(=O)c2ccc(S(=O)(=O)N(CC)CC)cc2)CC1`, the survival is 85%.
For the compound `Cc1cccc(-c2noc(CN(C(=O)COc3ccc(Br)cc3C)C(C)C)n2)c1`, the survival is 45% (active).
The result for `Cc1ccc2c(c1)-c1ncc(C(=O)c3cc(Br)ccc3O)cc1CO2` reads 62%; that for `CCc1ccc2oc(-c3cccc(NC(=O)c4ccc(-c5cccc([N+](=O)[O-])c5)o4)c3)nc2c1`, 58%.
For the compound `Cc1c(-c2ccc(Br)cc2)c(=O)oc2ccc(OC(=O)N3CCOCC3)cc12`, the survival is 86%.
For the compound `CN(C)c1ccc(-c2nc(-c3ccco3)no2)cc1[N+](=O)[O-]`, the survival was 52%.
Regarding `CC(C)(C)OC(=O)N1CC=C2C(C1)C(c1cccc(F)c1)C(C#N)=C(N)C2(C#N)C#N` (stereo not drawn), the survival was 79%.
As to `COc1cccc(C2C=C(c3ccccc3)Nc3c(C(=O)Nc4ccccc4)cnn32)c1OC` (stereo not drawn), the survival was 13% (active).
With `Cc1cc(C)nc(Nc2ccc(O)cc2)n1` the figure was 91%.
In the case of `O=C(CN1C(=O)COc2ccc(S(=O)(=O)N3CCCCCC3)cc21)NCc1ccc(Cl)cc1`, the survival was 113%.
`O=c1cc(-c2ccccc2)nc(SCc2nc(-c3ccc(C(F)(F)F)cc3)no2)[nH]1`: the survival was 188%.
With `COc1cc(-c2ccno2)ccc1S(=O)(=O)N1CCN(c2cccc(Cl)c2)CC1` the figure was -1% (active); with `CCSc1ncc(Cl)c(C(=O)Nc2ccc(S(=O)(=O)N3CCCCC3)cc2)n1`, 87%.
In the case of `O=C(Nc1ccc(F)cc1F)C1CCCN1S(=O)(=O)c1cccc2nsnc12` (stereo not drawn), the survival was 94%.
With `Cc1ccc(NC(=O)CSc2ncc(-c3ccccc3)[nH]2)cc1`, the survival is 51%.
With `COc1cc(OC)c(NC(=O)C2=C(C)C(=O)OC23CCN(C(C)=O)CC3)cc1Cl` the figure was 75%; with `C=CCc1cccc2cc(-c3nc4ccc(C(=O)O)cc4[nH]3)c(=O)oc12`, 92%.
As to `Cc1ccc(C2=Nc3ccccc3N(CC(=O)NCc3ccccc3Cl)C(=O)C2)cc1C`, the survival is 82%.
Regarding `CN1CC(C(=O)O)CC1=O` (stereo not drawn), the survival is 83%.
The result for `CC[n+]1c(C)sc2sc3ccccc3c21` reads 68%; that for `O=C(c1cccn1-c1nnc(N2CCCCC2)s1)N1CCN(c2ccc(Cl)cc2)CC1`, 69%.
For the compound `COc1ccc(-c2noc(-c3ccc(NCc4ccco4)c([N+](=O)[O-])c3)n2)cc1`, the survival is 43%.
For `CCN(c1ccccc1C)S(=O)(=O)c1nnc(NC(=O)c2ccc(OC)c(OC)c2)s1`, the survival was 40% (active).
Take `COc1ccc(-c2nc3ccccc3o2)cc1NC(=O)CSc1ccc(Cl)cc1`: the survival is 72%.
Regarding `Cc1ccc(Cn2nnc3c(=O)[nH]c(C4CCN(C(=O)Cc5ccccc5F)CC4)nc32)cc1`, the survival is 69%.
The result for `CCOC(=O)c1ccc(NC(=O)CSc2c(C(C)C)cnc3c2c(=O)n(C)c(=O)n3C)cc1` reads 107%.
The result for `CCSc1ncc(Cl)c(C(=O)N(Cc2ccccc2)c2ccc(OC)cc2)n1` reads 100%; that for `COc1cc(C(Nc2ccc(S(=O)(=O)N3CCCC3)cc2)C(=O)NC(C)(C)C)cc(OC)c1OC` (stereo not drawn), 77%.
With `O=C1N(Cc2ccccc2Cl)c2ccccc2C1(O)c1c[nH]c2ccccc12` (stereo not drawn) the figure was 64%; with `COc1ccc(NC(=O)CCCc2nnc3n(C(C)C)c(=O)c4sccc4n23)cc1Cl`, 93%.
With `Cc1ccc2cccc(NC(=O)c3ccc(-c4cccc(Cl)c4)o3)c2n1`, the survival is 49% (active).
Consider `CN(C)c1ccc(CNC(=O)C2CCCN(S(=O)(=O)c3ccc4c(ccn4C)c3)C2)cc1` (stereo not drawn), for which the survival is 83%.
The result for `CCOC(=O)c1ccc2nc(C)cc(Nc3ccc(OC(C)C)cc3)c2c1` reads 133%; that for `O=C(c1ccccc1)n1nc(-c2ccc(Cl)cc2)nc1NCc1ccco1`, 23% (active).
With `COc1ccc(NC(=O)C2CCCN(C(=O)c3cnn(-c4ccccc4)c3-n3cccc3)C2)cc1` (stereo not drawn) the figure was 70%.
